# Test results as given in PubChem BioAssay (NCI).
# Compounds without any hit were thinned out: in the full panel of roughly 79,000, 15% have a hit. A number with no mark means an inactive call. Active and inactive are the calls of the source. Rule as the data show it: active = growth inhibition above about 70%; inactive = the rest.
# What was measured:
# [1] = NCI Yeast Anticancer Drug Screen. Data for the rad50 strain (AID 155);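 also: 0% = growth of vehicle-only cultures of the same strain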; conditions: S. cerevisiae rad50 strain growth inhibition; at 50.0 µM; hits give high values
# Procedure, shortened: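 Vehicle-treated cultures provide the reference for the growth inhibition reported for compound-exposed, repair-deficient yeast.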
# [2] = NCI Yeast Anticancer Drug Screen. Data for the mec2-1 strain (AID 157); conditions: S. cerevisiae mec2-1 strain, at 50.0 µM, hits give high values
# Procedure, shortened: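 Readout is yeast growth inhibition, normalised to vehicle-treated controls, in the mec2-1 strain exposed to compound.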
# [3] = NCI Yeast Anticancer Drug Screen. Data for the sgs1 mgt1 strain (AID 161);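 also: 0% = growth of cultures given vehicle only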; conditions: S. cerevisiae sgs1 mgt1 strain, at 50.0 µM, hits give high values
# Procedure, shortened: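 This yeast growth screen uses a strain with defined DNA-repair lesions; compound-treated growth is compared with vehicle-treated growth.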
# [4] = NCI Yeast Anticancer Drug Screen. Data for the cln2 rad14 strain (AID 165);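 also: 0% = growth equal to vehicle treated cultures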; conditions: S. cerevisiae cln2 rad14 strain, at 50.0 µM, hits give high values
# Procedure, shortened: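 Relative to vehicle controls, growth inhibition of compound-treated cln2 rad14 yeast was recorded.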
# [5] = NCI Yeast Anticancer Drug Screen. Data for the bub3 strain (AID 167); conditions: S. cerevisiae bub3 mutant strain, at 50.0 µM, hits give high values
# Procedure, shortened: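 Mutant yeast screening strain plus compound; vehicle-treated cultures serve as the 0% inhibition reference.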
# [6] = NCI Yeast Anticancer Drug Screen. Data for the mlh1 rad18 strain (AID 175); conditions: S. cerevisiae mlh1 rad18 strain growth inhibition; at 50.0 µM; hits give high values
# Procedure, shortened: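 Test agents were incubated with a yeast strain of defined genotype (DNA damage repair defect). Inhibition of growth was derived by comparison with vehicle-exposed cultures.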
SMILES,growth inhibition [1],growth inhibition [2],growth inhibition [3],growth inhibition [4],growth inhibition [5],growth inhibition [6]
O=CC1OC(c2ccccc2)OC1C1OC(c2ccccc2)OC1C=O (stereo unspecified),19.4%,13.7%,19.2%,-22.6%,17.9%,22.8%
CC(N)C(O)C(C)C(=O)O (stereo unspecified),20.8%,9.5%,41.8%,44.5%,35%,7.35%
CC1(C)N=C(N)N=C(N)N1c1cccc(OCc2cccc([N+](=O)[O-])c2)c1,0.55%,7.2%,-31.3%,24.6%,-30.3%,-14.8%
O=C(C[N+]12CN3CN(CN(C3)C1)C2)c1cccc2ccccc12,11.2%,-11.6%,9.35%,-3.2%,-4.7%,14.6%
CC(=O)OC1CCC2(C)C(=CC=C3C4CCC(=O)NC4(C)CCC32)C1 (stereo unspecified),19.5%,0.25%,21.4%,11.1%,-3.6%,2.35%
N#Cc1c(-c2ccccc2)c(C#N)c(=O)n(N)c1N,-6.7%,-0.8%,7.35%,2.5%,23.1%,16.9%
COc1c2c(cc3c1C1(O)Cc4ccc5c(c4C[N+]1(C)CC3)OCO5)OCO2 (stereo unspecified),10.8%,3.05%,-5.3%,-1.15%,-4.25%,-60.8%
CC1=NN(c2ccccc2)C(=O)CC1,-3.65%,-8.8%,26.5%,16.6%,16.3%,5.05%
CC(=O)C1C(=O)C(=O)N(c2ccc([N+](=O)[O-])cc2)C1=O (stereo unspecified),-26.9%,-37.4%,-10.7%,20.9%,-1.9%,-37.5%
CC1C=CC(C)N(c2nnnn2C)N1c1nnnn1C (stereo unspecified),-11.6%,9.75%,14.9%,-6.3%,-2.6%,-3.9%
COc1cc(/C=N/N2CC(=O)N(c3cccc(Cl)c3)CC2=O)cc(OC)c1,-1.65%,5.7%,-1.6%,-12.8%,-4.65%,26.7%
CCOC(=O)C1C(=O)N(O)c2cnccc21 (stereo unspecified),-1.9%,-16.6%,-12.5%,-12.2%,15%,8.35%
NC(N)=NS(=O)(=O)c1ccc(NC(=O)c2cccn3c(=O)c4ccccc4nc23)cc1,-6.9%,-2.5%,30.3%,11.7%,-9.4%,-20.9%
CN(C)NC(=S)Nc1ccccc1,-5.05%,-0.65%,-11.8%,-36%,-1.7%,-6.15%
CN1CCCC(NC(c2ccccc2)c2ccccc2)C1 (stereo unspecified),25.4%,0.45%,23.9%,-11.8%,34.5%,18.9%
CCCCCCCCCCCCCCC1CC(=O)OC1=O (stereo unspecified),-22.6%,-30.1%,-9.55%,0.5%,-10.8%,-31.8%
COc1ccccc1C(=O)N/N=C/c1ccccc1Cl,4.25%,35.3%,32.4%,-4.3%,9.05%,30.1%
NC(=O)C1C[C@@H](O)CN1C(=O)c1ccc2c(c1)OCO2 (stereo partly specified),-11.6%,-9.8%,-24.6%,6.5%,3.05%,1.25%
O=C1NC(=O)C(F)(F)C1(F)F,4.9%,7.3%,-6.45%,-1.1%,0.25%,4.35%
COc1cc([C@@H]2OCC3C(c4ccc5c(c4)OCO5)OCC32)cc(OC)c1OC (stereo partly specified),9.9%,-17.2%,24.2%,28.6%,43.4%,18.4%
Cc1ccc(CN(CCO)Cc2ccccc2)cc1,1.75%,39%,28.1%,0.65%,43.1%,47.1%

SMILES,growth inhibition [1],growth inhibition [2],growth inhibition [3],growth inhibition [4],growth inhibition [5],growth inhibition [6]
CC1(C)C/C(=C\c2ccc([N+](=O)[O-])cc2)C(=O)c2ccccc21,80.3% (active),71.7% (active),77.5% (active),40.3%,76.5% (active),89% (active)
O=C1c2ccccc2C(=O)c2c1c([N+](=O)[O-])c1c(c2[N+](=O)[O-])OCO1,7.15%,0.15%,21.8%,-0.15%,14.1%,31.2%
C#CC1(NC(=O)c2ccccc2C(=O)Nc2cccc(C(F)(F)F)c2)CCCCC1,-12.9%,-19.1%,-14.2%,11.3%,-20.1%,-14.2%
O=COC1CCCCCC1,-8.55%,-28.9%,-11.1%,7.9%,-5.9%,12.9%
O=C1/C(=C\c2ccccc2)C2C3CCC(C3)C2/C1=C\c1ccccc1 (stereo unspecified),-3.55%,0.55%,4.6%,-63.8%,11.1%,-17.4%
Clc1ccc(C=NC23CC4CC(CC(C4)C2)C3)cc1Cl,-19.1%,-24.1%,-16.2%,17.6%,7.55%,12%
CC(=O)CC(=O)N1CCCCCC1,-0.65%,-16.9%,0.5%,11.8%,-13.3%,25.1%
COC(=O)c1nn2c(=O)n(C(C)=O)c3ccccc3c2c1C(=O)OC,27.2%,4.85%,9.65%,15.8%,8.5%,24.6%
Cc1c(C(=O)O)c2ccccc2[nH]c1=O,-2.85%,-1.25%,2.85%,-40%,-13.2%,2.5%
CCN(CC)CCC(=O)Nc1cc(OC)cc2cccnc12,10.7%,10.5%,6.25%,-21.1%,-19.4%,-8.1%
COc1cccc2c1C(=O)c1c(O)c3c(c(O)c1C2=O)C[C@@](O)(/C(C)=N\NC(=O)CCC(N)C(=O)O)C[C@@H]3OC1CC(N)C(O)C(C)O1 (stereo partly specified) (tested in a mixture with another compound),-30.9%,-57.9%,0.65%,-6.05%,-25.8%,-46.7%
COC(OC)c1cccc2c1C(=O)CCC1(O)c3ccccc3C1C2 (stereo unspecified),-8.55%,-6.65%,-38.9%,-0.4%,-30.1%,-30.9%
O=P(CCC(CC(F)(F)C(F)(F)C(F)(F)C(F)(F)C(F)(F)C(F)(F)C(F)(F)F)P(=O)(N1CC1)N1CC1)(N1CC1)N1CC1 (stereo unspecified),5.1%,3.5%,-1.6%,-5.1%,-0.35%,2.35%
C=CCNC(=S)NNC(=O)c1c(C)nc2sccn12,-4.75%,-10.8%,-12.1%,0.25%,-14.2%,-5.9%
CC1(C)CC2C(C1=O)C1(C)CCCC2(C)C1=O (stereo unspecified),-11.8%,-7.1%,-26.6%,-14.8%,3%,-46.5%
CCOC(=O)C1CCc2ccccc2C1=O (stereo unspecified),-2.95%,-12.3%,5.85%,-3.35%,14.6%,-4.95%
ClC1=CC(Cl)=C2N=C(N3CCCC3)N=C3N=C(C(Cl)(Cl)Cl)N=C1N32,-2.8%,22.6%,3.6%,-13.4%,3.2%,-20.4%
BrCCOC(OCCBr)(c1ccccc1)c1ccccc1,19.8%,-10.9%,2.3%,11.5%,4.95%,6.3%
CCCCCCCCCCCC(=O)N/N=C(\C)c1cccc2ccccc12,86.8% (active),84.2% (active),94% (active),59.8%,43.8%,84.2% (active)
CC(OC(=O)Nc1ccccc1)c1ccccc1 (stereo unspecified),37.2%,7.9%,11.9%,9.9%,9.2%,17.4%
